# Measured values taken from the antibiotic and cytotoxicity screens of Wong et al. (2023).
# Screen size: about 39,000 compounds; about 3,300 (8.5%) were called active. This is one part of a sample in which actives are shown more often than they occur.
# Tested on: HepG2
# Experiment: cytotoxicity call (relative viability < 0.9)
# Details: 10 µM
row,SMILES,cytotoxicity call
1,COc1ccc([Si](C)(C)[C@@H]2[C@@H](CC(=O)N3CCC[C@H]3CO)O[C@]3(C(=O)N(Cc4ccc(N5C(=O)c6cccc7cccc5c67)cc4)c4ccccc43)[C@H]2C)cc1,inactive
2,COc1ccc(NC(=O)Nc2ccc3c(c2)C(=O)N([C@@H](C)CO)C[C@H](C)[C@H](CN(C)S(=O)(=O)c2cccs2)OCCCC[C@H](C)O3)cc1,inactive
3,C[C@@H]1CN([C@H](C)CO)C(=O)Cc2cc(NC(=O)Cc3ccccc3)ccc2O[C@H]1CN(C)C(=O)Nc1ccc(C(F)(F)F)cc1,inactive
4,C[C@@H]1CN([C@@H](C)CO)C(=O)c2cc(NC(=O)Nc3ccccc3)ccc2O[C@@H]1CN(C)Cc1ccc(-c2ccccc2)cc1,active
5,CC(C)NC(=O)Nc1ccc2c(c1)C(=O)N([C@H](C)CO)C[C@@H](C)[C@H](CN(C)C(=O)Nc1ccc(C(F)(F)F)cc1)OCCCC[C@@H](C)O2,inactive
6,FC(F)(F)c1nc2ccccc2[nH]1,inactive
7,C[C@@H]1CN([C@@H](C)CO)C(=O)c2cccc(NC(=O)Nc3cccc4ccccc34)c2O[C@@H]1CN(C)S(=O)(=O)c1ccc(Cl)cc1,inactive
8,OCc1cc(O)c2c(O)c3c(O)cccc3c(O[C@@H]3O[C@H](CO)[C@@H](O)[C@H](O)[C@H]3O)c2c1,active
9,C[C@@H]1CN([C@@H](C)CO)C(=O)c2cc(NC(=O)Cc3cn(C)c4ccccc34)ccc2O[C@@H]1CN(C)S(=O)(=O)c1cn(C)cn1,inactive
10,C[C@H](CO)N1C[C@H](C)[C@@H](CN(C)C(=O)Nc2ccc(F)cc2)OCCCC[C@H](C)Oc2ccc(NC(=O)Nc3ccccc3)cc2C1=O,inactive
11,COc1ccc(S(=O)(=O)N(C)C[C@@H]2OCCCC[C@H](C)Oc3ccc(NC(=O)NC4CCCCC4)cc3C(=O)N([C@H](C)CO)C[C@H]2C)cc1,inactive
12,C=C(C)COc1ccc([N+](=O)[O-])cc1,inactive
13,C[C@@H]1CCCCO[C@H](CN(C)C(=O)Nc2ccc(C(F)(F)F)cc2)[C@H](C)CN([C@H](C)CO)C(=O)c2cc(NS(=O)(=O)c3ccccc3)ccc2O1,active
14,O=C(N[C@H](c1ccc(F)cc1)c1ccc2ccccc2n1)C1CCN(Cc2cccc(C(F)(F)F)c2)CC1,active
15,COc1cccc(NC(=O)N(C)C[C@H]2Oc3cc(C#Cc4ccncc4)ccc3S(=O)(=O)N([C@@H](C)CO)C[C@@H]2C)c1,active
16,COc1ccc(C#Cc2ccc3c(c2)O[C@@H](CN(C)C(=O)CN2CCOCC2)[C@H](C)CN([C@H](C)CO)S3(=O)=O)cc1,inactive
17,COc1ccc(NC(=O)N(C)C[C@@H]2OCCCC[C@@H](C)Oc3ccc(NS(=O)(=O)c4c(C)noc4C)cc3C(=O)N([C@@H](C)CO)C[C@H]2C)cc1,inactive
18,CC(C)NC(=O)N(C)C[C@@H]1Oc2cc(C#Cc3cccc(F)c3)ccc2S(=O)(=O)N([C@@H](C)CO)C[C@@H]1C,inactive
19,C[C@@H]1CCCCO[C@@H](CN(C)Cc2ccc(Cl)c(Cl)c2)[C@H](C)CN([C@@H](C)CO)C(=O)c2cc(NS(=O)(=O)c3ccc(F)cc3)ccc2O1,active
20,CN(C)CCCNC(=O)C[C@@H]1CC[C@@H]2[C@H](COC[C@@H](O)CN2S(=O)(=O)c2ccc(Cl)cc2)O1,inactive
21,O=C(C[C@H]1C=C[C@H](NS(=O)(=O)c2ccccc2)[C@@H](CO)O1)NCc1ccncn1,inactive
22,C[C@@H]1CCCCO[C@@H](CN(C)Cc2ccc(C(F)(F)F)cc2)[C@@H](C)CN([C@@H](C)CO)C(=O)c2cc(NC(=O)NC3CCCCC3)ccc2O1,active
23,CC(=O)N1CC(=O)N(c2cnn(C)c2)C[C@]12CCN(C(=O)c1cnc(C)cn1)C2,inactive
24,O=C(CN1CCOCC1)N[C@H]1CC[C@H](CCn2cc(C3CC3)nn2)O[C@@H]1CO,inactive
25,C[C@@H]1CCCCO[C@H](CN(C)S(=O)(=O)c2ccc(Cl)cc2)[C@H](C)CN([C@@H](C)CO)C(=O)c2cc(NC(=O)Nc3ccc4c(c3)OCO4)ccc2O1,active

row,SMILES,cytotoxicity call
1,CNC1C(OC2OC(CO)C(N)C(O)C2O)OC2CC(N)C(OC3C(N)CC(N)C(O)C3O)OC2C1O.O=S(=O)(O)O (configuration not stated),inactive
2,C[C@H]1CCCCO[C@@H](CN(C)Cc2ccncc2)[C@@H](C)CN([C@@H](C)CO)C(=O)c2cc(NS(C)(=O)=O)ccc2O1,inactive
3,C[C@@H]1CN([C@H](C)CO)S(=O)(=O)c2ccc(C#CC3(O)CCCC3)cc2O[C@@H]1CN(C)C(=O)c1cccnc1,inactive
4,CC(C)NC(=O)Nc1ccc2c(c1)C(=O)N([C@H](C)CO)C[C@H](C)[C@H](CN(C)C(=O)Nc1ccccc1)OCCCC[C@H](C)O2,inactive
5,C[C@@H]1CCCCO[C@H](CN(C)C(=O)Nc2cccc3ccccc23)[C@H](C)CN([C@H](C)CO)C(=O)c2cc(NS(=O)(=O)c3ccc(Cl)cc3)ccc2O1,active
6,C[C@@H]1CCCCO[C@@H](CN(C)Cc2ccc3c(c2)OCO3)[C@H](C)CN([C@H](C)CO)C(=O)c2cc(NS(=O)(=O)c3ccc(F)cc3)ccc2O1,inactive
7,N[C@H](CO)C(=O)O,inactive
8,C[C@@H]1CN([C@H](C)CO)C(=O)c2c(c3ccccc3n2C)-c2ccccc2CO[C@H]1CN(C)Cc1ccc(Cl)c(Cl)c1,inactive
9,C[C@H]1CN([C@@H](C)CO)C(=O)c2cc(NC(=O)Nc3ccc(F)cc3)ccc2O[C@H]1CN(C)Cc1ccc(C(F)(F)F)cc1,inactive
10,c1ccc(CNc2ccc3c(ccc4c5ccccc5[nH]c34)n2)cc1,active
11,CC(C)[Si]1(C(C)C)OCc2cc(-c3ccc(-c4ccc(Cl)c(Cl)c4)o3)nc(-c3ccccc3)c21,inactive
12,CC(C)NC(=O)Nc1ccc2c(c1)CC(=O)N([C@@H](C)CO)C[C@@H](C)[C@@H](CN(C)S(=O)(=O)c1ccc(Cl)cc1)O2,inactive
13,C[C@@H]1CN([C@@H](C)CO)C(=O)c2cc(-c3cncnc3)cnc2O[C@@H]1CN(C)C(=O)CN1CCOCC1,inactive
14,C[C@@H]1CCCCO[C@@H](CN(C)Cc2ccc(Cl)c(Cl)c2)[C@H](C)CN([C@H](C)CO)C(=O)c2cc(NC(=O)CCC(F)(F)F)ccc2O1,inactive
15,C[C@@H]1CN([C@@H](C)CO)C(=O)c2cccc(NC(=O)Nc3ccccc3)c2O[C@H]1CN(C)Cc1ccc(Cl)c(Cl)c1,active
16,Cn1cnc(CCNC(=O)C[C@@H]2CC[C@@H]3[C@H](COC[C@@H](O)CN3C(=O)Nc3ccc(C(F)(F)F)cc3)O2)c1,inactive
17,C[C@@H]1CN([C@H](C)CO)C(=O)c2cc(NC(=O)CCCCCC(=O)Nc3ccccc3N)ccc2O[C@@H]1CN(C)S(C)(=O)=O,inactive
18,C[C@H](CO)N1C[C@H](C)[C@@H](CN(C)C(=O)Cc2cccnc2)Oc2cc(-c3cncnc3)ccc2S1(=O)=O,inactive
19,CN1CCN(C(=O)C[C@H]2CC[C@H]3[C@@H](COC[C@@H](O)CN3C(=O)C3CCCC3)O2)CC1,inactive
20,C[C@@H]1CN([C@@H](C)CO)S(=O)(=O)c2ccc(C#Cc3ccncc3)cc2O[C@@H]1CN(C)C(=O)Nc1ccc2c(c1)OCO2,active
21,C[C@@H]1CN([C@@H](C)CO)C(=O)Cc2cc(NC(=O)Nc3ccccc3)ccc2O[C@H]1CN(C)Cc1ccc(-c2ccccc2)cc1,active
22,COc1ccc(CN(C)C[C@H]2OCCCC[C@@H](C)Oc3ccc(NC(=O)Nc4ccccc4)cc3C(=O)N([C@@H](C)CO)C[C@H]2C)cc1,active
23,C[C@@H]1CCCCO[C@H](CN(C)Cc2ccc(Cl)c(Cl)c2)[C@@H](C)CN([C@@H](C)CO)C(=O)c2cc(NS(C)(=O)=O)ccc2O1,inactive
24,C[C@H]1CCCCO[C@@H](CN(C)S(=O)(=O)c2ccc(F)cc2)[C@@H](C)CN([C@@H](C)CO)C(=O)c2cc(NC(=O)Nc3ccc(F)cc3)ccc2O1,inactive
25,COc1ccccc1CNC(=O)C[C@@H]1C[C@H]2c3cc(NS(=O)(=O)c4ccc(F)cc4)ccc3O[C@H]2[C@@H](CO)O1,inactive

row,SMILES,cytotoxicity call
1,COc1ccc(S(=O)(=O)Nc2ccc3c(c2)CC(=O)N([C@H](C)CO)C[C@H](C)[C@H](CN(C)S(=O)(=O)c2cn(C)cn2)O3)cc1,inactive
2,Cc1csc(-c2nnc(Nc3ccc(Oc4ncccc4-c4ccnc(N)n4)cc3)c3ccccc23)c1,active
3,C[C@H]1CN([C@@H](C)CO)C(=O)Cc2cc(NS(=O)(=O)c3ccccc3)ccc2O[C@H]1CN(C)Cc1ccc2c(c1)OCO2,inactive
4,C[C@H]1CCCCO[C@@H](CN(C)Cc2ccc(C(F)(F)F)cc2)[C@@H](C)CN([C@@H](C)CO)C(=O)c2cc(NC(=O)c3ccccc3)ccc2O1,active
5,CC(C)NC(=O)N(C)C[C@H]1OCc2cn(nn2)CCCC(=O)N([C@@H](C)CO)C[C@@H]1C,inactive
6,C[C@@H]1CCCCO[C@@H](CN(C)S(=O)(=O)c2ccc(F)cc2)[C@@H](C)CN([C@@H](C)CO)C(=O)c2cc(NC(=O)Nc3cccc4ccccc34)ccc2O1,inactive
7,C[C@@H]1CCCCO[C@@H](CN(C)C(=O)c2ccccc2)[C@H](C)CN([C@@H](C)CO)C(=O)c2cc(NC(=O)Cc3ccccc3)ccc2O1,inactive
8,Cc1ccc(S(=O)(=O)Nc2ccc3c(c2)CC(=O)N([C@H](C)CO)C[C@@H](C)[C@@H](CN(C)Cc2ccc(Oc4ccccc4)cc2)O3)cc1,active
9,COc1ccc(NC(=O)N(C)C[C@H]2OCCCC[C@@H](C)Oc3ccc(NC(=O)Nc4ccc(C(F)(F)F)cc4)cc3C(=O)N([C@H](C)CO)C[C@H]2C)cc1,active
10,O=C(C[C@@H]1C=C[C@H](NC(=O)c2cnccn2)[C@@H](CO)O1)NCc1ccccc1F,inactive
11,C[C@H]1CN([C@@H](C)CO)C(=O)c2cccc(NC(=O)Nc3ccc4c(c3)OCO4)c2O[C@@H]1CN(C)Cc1ccc(-c2ccccc2)cc1,inactive
12,C[C@@H]1CCCCO[C@@H](CN(C)Cc2ccc(C(F)(F)F)cc2)[C@@H](C)CN([C@H](C)CO)C(=O)c2cc(NS(=O)(=O)c3ccccc3)ccc2O1,active
13,CN(C)c1cc(CNCC(C)(C)C)c(O)c2c1C[C@H]1C[C@H]3[C@H](N(C)C)C(=O)[C@H](C(N)=O)C(=O)[C@@]3(O)C(=O)[C@@H]1C2=O,inactive
14,C[C@@H]1CCCCO[C@H](CN(C)Cc2ccc(C(F)(F)F)cc2)[C@@H](C)CN([C@@H](C)CO)C(=O)c2cc(NC(=O)CCC(F)(F)F)ccc2O1,inactive
15,CC(C)NC(=O)Nc1ccc2c(c1)C(=O)N([C@H](C)CO)C[C@H](C)[C@H](CN(C)C(=O)Nc1ccc(C(F)(F)F)cc1)OCCCC[C@H](C)O2,inactive
16,CN(C)CCC(c1ccc(Cl)cc1)c1ccccn1.O=C(O)C=CC(=O)O (configuration not stated),active
17,C[C@H]1CN([C@@H](C)CO)C(=O)Cc2cc(NC(=O)Nc3ccc(F)cc3)ccc2O[C@H]1CN(C)C(=O)Nc1ccc(C(F)(F)F)cc1,inactive
18,COc1ccc(/C=C/CN2CCC(C(=O)N[C@@H](c3ccc(-c4ccccc4)cc3)c3cnccn3)CC2)cc1,active
19,C[C@@H]1CCCCO[C@H](CN(C)S(=O)(=O)c2ccc(Cl)cc2)[C@H](C)CN([C@@H](C)CO)C(=O)c2cc(NC(=O)C3CCCCC3)ccc2O1,inactive
20,CN1C=C(C(=O)OCCS(C)(=O)=O)C(C(=O)OCCS(C)(=O)=O)=CC(CCCO)=C[C@@H]1C1CC1,inactive
21,C[C@H](CO)N1C[C@H](C)[C@@H](CN(C)Cc2ccc(F)cc2)Oc2cc(C#CCN(C)C)ccc2S1(=O)=O,inactive
22,Nc1ccc(C(=O)O)c(O)c1,inactive
23,COCC#Cc1ccc([C@H]2[C@@H](CO)N3C(=O)CN(C(=O)c4ccncc4)C[C@@H]23)cc1,inactive
24,C[C@@H]1CN([C@@H](C)CO)C(=O)Cc2cc(NC(=O)Nc3cccc4ccccc34)ccc2O[C@@H]1CN(C)S(=O)(=O)c1ccc(Cl)cc1,active
25,COc1ccc(CN(C)C[C@@H]2OCCCC[C@@H](C)Oc3ccc(NC(=O)Nc4ccccc4)cc3C(=O)N([C@@H](C)CO)C[C@@H]2C)cc1,inactive
